According to PubChem BioAssay (Tox21):
“And” between values parts separate entries of the source, which are not always exact repeats. Identical values can stand only once. Results filed as inconclusive are left out. Entries that show only a call come without a potency. The source holds several records for some structures; these can differ, active in one and inactive in another. The source made the active and inactive calls. Unless noted, calls come from the whole dose curve; as a rule, active = well fitted curve in the direction sought with a large enough effect in the repeat runs; inconclusive = weak or mixed curves; inactive = no such curve, though single readings can be large; an effect the other way counts as inactive or inconclusive.

Legend:
[1] = target: Thyrotropin-releasing hormone receptor (Homo sapiens) (UniProt P34981); assay: qHTS assay to identify small molecule agonists of the thyrotropin-releasing hormone receptor (TRHR) signaling pathway (AID 1346891; calls by dose curve; note: potency is the fitted concentration of half-maximal effect; for activation: series mostly up to about 58 µM)
Thyrotropin-releasing hormone receptor (Homo sapiens), sequence (P34981 whole entry, looked up): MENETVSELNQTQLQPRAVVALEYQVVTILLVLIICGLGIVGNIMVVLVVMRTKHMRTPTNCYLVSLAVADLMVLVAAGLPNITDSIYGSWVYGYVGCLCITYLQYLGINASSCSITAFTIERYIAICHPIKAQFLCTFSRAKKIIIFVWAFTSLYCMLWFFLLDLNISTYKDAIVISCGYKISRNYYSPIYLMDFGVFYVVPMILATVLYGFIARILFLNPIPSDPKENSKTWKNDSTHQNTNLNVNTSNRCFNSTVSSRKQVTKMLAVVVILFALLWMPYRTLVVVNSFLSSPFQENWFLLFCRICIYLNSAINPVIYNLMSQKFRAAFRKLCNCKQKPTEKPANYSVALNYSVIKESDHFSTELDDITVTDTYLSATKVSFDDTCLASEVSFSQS
How it was run: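 Agonist-mode intracellular calcium readout: kinetic fluorescence over 3 min at 1 s intervals after compound addition to TRHR-HEK293 cells (18 h seeded, 2 h dye-loaded at 37 C). Fifteen concentrations, triplicates.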

[2] = Human pregnane X receptor (PXR) small molecule agonists, qHTS cell viability counter screen (AID 1346977); note: nearly all actives have a fitted effect of over 50% in size; note: potency is the fitted concentration of half-maximal effect
How it was run: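 Same-well viability read: CellTiter-Fluor added after 23 hr compound exposure, fluorescence measured 1 hr later. Cells were PXR-Luc HepG2 seeded at 2,000/well in 5% charcoal-stripped FBS medium, rested 5 hr before dosing at 37 C.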

[3] = Caspase-3/7 induction in HepG2 cells by small molecules, qHTS cell viability counter screen (AID 1346981); note: nearly all actives have a fitted effect of over 30% in size; note: potency is the fitted concentration of half-maximal effect
How it was run: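 Wild-type HepG2 cells (2,000/well) were allowed to settle for 5 hr at 37 C, 5% CO2, then dosed with compounds in DMSO by pin transfer. After 16 hr at 37 C, CellTiter-Fluor was added and fluorescence read 1 hr later.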

[4] = target: Nuclear receptor subfamily 1 group I member 2 (Homo sapiens) (UniProt O75469); assay: Human pregnane X receptor (PXR) small molecule agonists, qHTS assay (AID 1346982); note: nearly all actives have a fitted effect of over 35% in size; note: potency is the fitted concentration of half-maximal effect
Nuclear receptor subfamily 1 group I member 2 (Homo sapiens), sequence (O75469 whole entry, looked up): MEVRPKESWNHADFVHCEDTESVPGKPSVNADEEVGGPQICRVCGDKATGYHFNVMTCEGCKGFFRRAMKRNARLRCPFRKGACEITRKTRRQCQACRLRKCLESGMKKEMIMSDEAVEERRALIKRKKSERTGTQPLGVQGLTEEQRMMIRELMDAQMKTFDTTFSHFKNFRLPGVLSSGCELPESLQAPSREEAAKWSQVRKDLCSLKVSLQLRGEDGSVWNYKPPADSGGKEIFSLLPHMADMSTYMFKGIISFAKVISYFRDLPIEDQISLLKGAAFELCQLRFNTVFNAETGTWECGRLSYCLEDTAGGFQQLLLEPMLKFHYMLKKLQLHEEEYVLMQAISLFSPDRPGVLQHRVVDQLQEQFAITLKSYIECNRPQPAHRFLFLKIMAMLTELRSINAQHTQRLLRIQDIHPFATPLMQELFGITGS
How it was run: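 PXR-Luc HepG2 cells (CYP3A4 promoter-driven luciferase) were seeded in medium with 5% charcoal-stripped FBS, left 5 hr at 37 C, then exposed to compounds in DMSO for 24 hr. Luminescence was read after ONE-Glo addition.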

[5] = target: Nuclear receptor subfamily 1 group I member 2 (Rattus norvegicus) (UniProt Q9R1A7); assay: Rat pregnane X receptor (rPXR) activation by small molecules, qHTS assay (AID 1346983); conditions: rPXR luciferase reporter cells, One-Glo luminescence, 24 h; max activation: stronger effect = higher value; note: nearly all actives have a fitted effect of over 20% in size
Nuclear receptor subfamily 1 group I member 2 (Rattus norvegicus), sequence (Q9R1A7 whole entry, looked up): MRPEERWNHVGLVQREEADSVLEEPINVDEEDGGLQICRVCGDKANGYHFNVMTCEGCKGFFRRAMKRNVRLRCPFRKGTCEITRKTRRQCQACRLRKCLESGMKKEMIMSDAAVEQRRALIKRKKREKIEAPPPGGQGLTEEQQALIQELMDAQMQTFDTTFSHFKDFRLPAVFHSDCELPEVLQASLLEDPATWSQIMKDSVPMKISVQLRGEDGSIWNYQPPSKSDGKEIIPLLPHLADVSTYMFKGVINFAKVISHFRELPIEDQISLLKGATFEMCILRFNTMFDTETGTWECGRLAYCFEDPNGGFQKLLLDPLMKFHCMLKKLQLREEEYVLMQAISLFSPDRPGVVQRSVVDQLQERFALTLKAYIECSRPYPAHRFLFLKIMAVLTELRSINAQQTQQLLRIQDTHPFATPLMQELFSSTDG
How it was run: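 Cell-based rPXR activation assay: rPXR cells, 2,000 per well, rested 5hr at 37 C, then exposed to compounds in DMSO for 24 hr at 37 C. Luciferase activity read by One-Glo luminescence after 30 min at room temperature.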

[6] = target: Nuclear receptor subfamily 1 group I member 2 (Homo sapiens) (UniProt O75469); assay: CYP3A4 induction through human pregnane X receptor (PXR) by small molecules, qHTS assay (AID 1346984); note: nearly all actives have a fitted effect of over 40% in size
How it was run: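 DPX-2 cells (HepG2 co-transfected with PXR and CYP3A4 promoter-luciferase) treated with compounds 24 h at 37C; luciferin-IPA CYP3A4 substrate 3uM final added for 3 h, then One-Glo; luminescence read. qHTS format.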

[7] = target: Nuclear receptor subfamily 1 group I member 2 (Homo sapiens) (UniProt O75469); assay: Human pregnane X receptor (PXR) activation by small molecules, qHTS assay (AID 1346985); note: nearly all actives have a fitted effect of over 40% in size
How it was run: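 DPX-2 cells (HepG2 co-transfected with a PXR response element and a CYP3A4-promoter luciferase construct) were seeded at 2,000 per well, rested 5 hr at 37C, then exposed to DMSO-dissolved compounds for 24 hr. Activation was read as luciferase luminescence.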

[8] = target: Cytochrome P450 2D6 (Homo sapiens) (UniProt P10635); assay: Cytochrome P450 Family 2 Subfamily D Member 6 (CYP2D6) small molecule antagonists: luciferase reporter qHTS assay (AID 1671196); note: nearly all actives have a fitted effect of over 50% in size; note: potency is the fitted concentration of half-maximal effect
Cytochrome P450 2D6 (Homo sapiens), sequence (P10635 whole entry, looked up): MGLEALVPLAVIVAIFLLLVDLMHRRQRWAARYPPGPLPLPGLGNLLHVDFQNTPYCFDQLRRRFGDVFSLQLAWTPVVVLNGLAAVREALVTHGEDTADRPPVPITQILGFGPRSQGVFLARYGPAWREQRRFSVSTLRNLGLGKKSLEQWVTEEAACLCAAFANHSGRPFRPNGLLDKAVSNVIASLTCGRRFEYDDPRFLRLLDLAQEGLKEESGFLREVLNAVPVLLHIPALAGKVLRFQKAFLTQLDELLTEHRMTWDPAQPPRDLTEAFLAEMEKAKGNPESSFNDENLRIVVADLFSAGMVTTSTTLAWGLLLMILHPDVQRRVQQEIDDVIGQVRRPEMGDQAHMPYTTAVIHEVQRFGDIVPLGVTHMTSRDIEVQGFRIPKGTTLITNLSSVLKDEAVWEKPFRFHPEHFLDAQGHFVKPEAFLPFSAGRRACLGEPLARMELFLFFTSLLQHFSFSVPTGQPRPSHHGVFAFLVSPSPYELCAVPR
How it was run: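 CYP2D6 enzyme–substrate mix was held with compound for 10 min at room temperature, then NADPH regeneration solution was added and the reaction ran 1 h at room temperature. Luciferin product was detected by luminescence after 20 min with detection reagent.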

[9] = target: Cytochrome P450 2C19 (Homo sapiens) (UniProt P33261); assay: Cytochrome P450 Family 2 Subfamily C Member 19 (CYP2C19) small molecule antagonists: luciferase reporter qHTS assay (AID 1671197); note: nearly all actives have a fitted effect of over 65% in size; note: potency is the fitted concentration of half-maximal effect
Cytochrome P450 2C19 (Homo sapiens), sequence (P33261 whole entry, looked up): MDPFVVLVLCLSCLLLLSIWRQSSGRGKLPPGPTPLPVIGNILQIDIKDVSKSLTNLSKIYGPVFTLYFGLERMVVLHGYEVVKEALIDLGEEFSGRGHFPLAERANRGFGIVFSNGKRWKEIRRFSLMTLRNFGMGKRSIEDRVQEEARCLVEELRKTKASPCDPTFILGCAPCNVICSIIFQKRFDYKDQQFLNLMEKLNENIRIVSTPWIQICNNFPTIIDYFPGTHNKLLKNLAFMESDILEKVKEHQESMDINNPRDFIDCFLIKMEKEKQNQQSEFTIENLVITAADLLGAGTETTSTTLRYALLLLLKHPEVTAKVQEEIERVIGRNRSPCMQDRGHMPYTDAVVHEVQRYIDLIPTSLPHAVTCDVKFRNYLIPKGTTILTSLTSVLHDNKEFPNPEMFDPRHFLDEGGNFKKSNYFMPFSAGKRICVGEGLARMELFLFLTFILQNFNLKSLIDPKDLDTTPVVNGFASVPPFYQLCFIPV
How it was run: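 P450-Glo CYP2C19 system: enzyme-substrate mix with compound 10 min at room temperature, then NADPH regeneration solution, 1 h at 37C. Proluciferin-to-luciferin conversion detected by luminescence after 20 min with detection reagent; ketoconazole as positive control.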

[10] = target: Cytochrome P450 2C9 (Homo sapiens) (UniProt P11712); assay: Cytochrome P450 Family 2 Subfamily C Member 9 (CYP2C9) small molecule antagonists: luciferase reporter qHTS assay (AID 1671198); note: nearly all actives have a fitted effect of over 50% in size; note: potency is the fitted concentration of half-maximal effect
Cytochrome P450 2C9 (Homo sapiens), sequence (P11712 whole entry, looked up): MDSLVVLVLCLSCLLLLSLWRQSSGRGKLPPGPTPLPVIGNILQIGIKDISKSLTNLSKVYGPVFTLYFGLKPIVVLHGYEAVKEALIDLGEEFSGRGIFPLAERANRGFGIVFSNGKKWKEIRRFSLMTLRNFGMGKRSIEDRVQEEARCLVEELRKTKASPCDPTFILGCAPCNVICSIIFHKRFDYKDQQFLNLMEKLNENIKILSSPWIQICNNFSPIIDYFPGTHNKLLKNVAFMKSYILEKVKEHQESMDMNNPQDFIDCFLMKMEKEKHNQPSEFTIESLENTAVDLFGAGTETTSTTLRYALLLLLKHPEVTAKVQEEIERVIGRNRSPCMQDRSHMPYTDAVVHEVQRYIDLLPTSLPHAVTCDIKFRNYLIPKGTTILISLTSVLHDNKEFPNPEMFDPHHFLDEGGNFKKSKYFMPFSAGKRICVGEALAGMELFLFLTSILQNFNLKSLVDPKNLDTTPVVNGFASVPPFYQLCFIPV
How it was run: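 P450-Glo proluciferin substrate with CYP2C9 enzyme; 10 min RT preincubation, then NADPH regeneration 1 h at 37C; luciferin detection reagent 20 min RT, luminescence in relative luminescence units.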

[11] = target: Cytochrome P450 1A2 (Homo sapiens) (UniProt P05177); assay: Cytochrome P450 Family 1 Subfamily A Member 2 (CYP1A2) small molecule antagonists: luciferase reporter qHTS assay (AID 1671199); note: nearly all actives have a fitted effect of over 50% in size; note: potency is the fitted concentration of half-maximal effect
Cytochrome P450 1A2 (Homo sapiens), sequence (P05177 whole entry, looked up): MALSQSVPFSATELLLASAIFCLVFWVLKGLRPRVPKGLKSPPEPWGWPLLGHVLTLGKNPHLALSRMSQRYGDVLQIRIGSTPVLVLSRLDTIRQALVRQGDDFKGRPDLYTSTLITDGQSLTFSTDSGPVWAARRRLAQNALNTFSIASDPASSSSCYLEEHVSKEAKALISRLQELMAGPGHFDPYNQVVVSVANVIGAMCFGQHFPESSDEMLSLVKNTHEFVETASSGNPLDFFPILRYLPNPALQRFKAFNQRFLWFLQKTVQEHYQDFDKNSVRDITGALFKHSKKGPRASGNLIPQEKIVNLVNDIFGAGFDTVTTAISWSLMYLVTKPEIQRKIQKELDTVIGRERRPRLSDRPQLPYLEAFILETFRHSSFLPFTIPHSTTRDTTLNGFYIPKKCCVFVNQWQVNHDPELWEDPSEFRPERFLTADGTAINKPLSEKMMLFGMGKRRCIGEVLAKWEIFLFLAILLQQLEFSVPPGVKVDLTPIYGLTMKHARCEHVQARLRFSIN
How it was run: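 Human CYP1A2 activity measured with a P450-Glo proluciferin substrate; compounds in DMSO preincubated 10 min at room temperature with enzyme-substrate mix, then NADPH regeneration system added for 1 h. Luciferin detection reagent, 20 min, luminescence read.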

[12] = target: Voltage-gated inwardly rectifying potassium channel KCNH2 (Homo sapiens) (UniProt Q12809); assay: Human Ether-a-go-go-Related Gene (hERG) channel small molecule antagonists: fluorescence cell-based qHTS assay (AID 1671200)
Voltage-gated inwardly rectifying potassium channel KCNH2 (Homo sapiens), sequence (Q12809 whole entry, looked up): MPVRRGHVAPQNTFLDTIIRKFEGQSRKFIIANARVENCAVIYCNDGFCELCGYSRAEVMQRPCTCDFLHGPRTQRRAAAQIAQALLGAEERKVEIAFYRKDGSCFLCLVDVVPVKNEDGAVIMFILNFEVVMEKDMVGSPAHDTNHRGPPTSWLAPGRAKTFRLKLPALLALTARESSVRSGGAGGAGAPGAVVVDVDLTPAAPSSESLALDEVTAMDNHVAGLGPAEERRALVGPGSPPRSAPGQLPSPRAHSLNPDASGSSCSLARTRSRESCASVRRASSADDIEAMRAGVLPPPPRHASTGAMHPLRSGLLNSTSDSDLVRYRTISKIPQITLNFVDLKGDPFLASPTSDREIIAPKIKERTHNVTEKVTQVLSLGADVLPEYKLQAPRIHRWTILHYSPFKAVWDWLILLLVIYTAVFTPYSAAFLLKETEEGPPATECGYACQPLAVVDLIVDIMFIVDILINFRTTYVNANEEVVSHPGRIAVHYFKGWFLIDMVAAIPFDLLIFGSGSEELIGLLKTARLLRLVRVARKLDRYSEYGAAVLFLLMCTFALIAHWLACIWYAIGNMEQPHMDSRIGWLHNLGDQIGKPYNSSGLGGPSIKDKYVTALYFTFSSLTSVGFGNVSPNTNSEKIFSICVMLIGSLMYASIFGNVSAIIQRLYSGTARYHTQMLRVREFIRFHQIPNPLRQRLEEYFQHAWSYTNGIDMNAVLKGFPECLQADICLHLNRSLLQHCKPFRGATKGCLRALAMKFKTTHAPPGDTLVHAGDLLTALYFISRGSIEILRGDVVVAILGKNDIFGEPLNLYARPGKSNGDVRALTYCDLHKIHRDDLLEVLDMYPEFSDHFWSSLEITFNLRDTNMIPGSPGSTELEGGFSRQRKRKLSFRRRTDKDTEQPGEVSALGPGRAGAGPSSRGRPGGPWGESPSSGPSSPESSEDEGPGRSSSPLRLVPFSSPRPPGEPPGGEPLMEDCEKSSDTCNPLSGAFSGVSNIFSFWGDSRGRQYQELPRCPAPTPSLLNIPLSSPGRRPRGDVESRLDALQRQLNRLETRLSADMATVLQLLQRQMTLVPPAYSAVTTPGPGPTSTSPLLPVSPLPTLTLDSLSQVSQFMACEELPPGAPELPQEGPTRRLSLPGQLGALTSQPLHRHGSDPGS
How it was run: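 Thallium flux as potassium surrogate: FluxOR II dye loaded 1 h at room temperature into hERG-expressing U2OS cells, then stimulus buffer added after 10 min. Kinetic 480 nm excitation/540 nm emission read, 2 min.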

[13] = target: Cytochrome P450 3A4 (Homo sapiens) (UniProt P08684); assay: Cytochrome P450 Family 3 Subfamily A Member 4 (CYP3A4) small molecule antagonists: luciferase reporter qHTS assay (AID 1671201); note: nearly all actives have a fitted effect of over 50% in size; note: potency is the fitted concentration of half-maximal effect
Cytochrome P450 3A4 (Homo sapiens), sequence (P08684 whole entry, looked up): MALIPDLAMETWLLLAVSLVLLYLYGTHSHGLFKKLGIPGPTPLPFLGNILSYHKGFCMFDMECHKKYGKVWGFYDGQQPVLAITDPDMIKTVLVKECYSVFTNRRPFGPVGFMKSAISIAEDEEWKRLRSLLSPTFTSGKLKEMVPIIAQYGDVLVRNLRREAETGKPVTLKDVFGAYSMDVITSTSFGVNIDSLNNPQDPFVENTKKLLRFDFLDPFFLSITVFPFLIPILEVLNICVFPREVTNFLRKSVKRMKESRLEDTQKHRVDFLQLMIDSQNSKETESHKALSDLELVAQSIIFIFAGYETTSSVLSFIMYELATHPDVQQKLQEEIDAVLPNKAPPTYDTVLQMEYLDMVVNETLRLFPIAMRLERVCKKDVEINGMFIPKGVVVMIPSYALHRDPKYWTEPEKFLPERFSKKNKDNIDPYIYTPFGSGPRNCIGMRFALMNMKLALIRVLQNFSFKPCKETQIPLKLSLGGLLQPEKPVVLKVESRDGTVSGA
How it was run: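 Recombinant human CYP3A4 converts a proluciferin substrate to luciferin over 1 h at room temperature after NADPH regeneration solution is added (compound preincubated 10 min); detection reagent stops reaction, luminescence read 20 min later as relative units.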

[14] = Caspase-3/7 induction in HepG2 cells by small molecules, qHTS assay (AID 1346978); note: nearly all actives have a fitted effect of over 15% in size
How it was run: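 Wild-type HepG2 cells, 2,000/well, settled 5 hr at 37 C and 5% CO2, then compound-treated for 17 hr; caspase-3/7 activity read by luminescent Caspase-Glo 3/7 after 30 min at room temperature.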

[15] = Caspase-3/7 induction in CHO-K1 cells by small molecules, qHTS assay (AID 1346980); note: nearly all actives have a fitted effect of over 15% in size; note: potency is the fitted concentration of half-maximal effect
How it was run: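 Wild-type CHO-K1 cells exposed to compounds for 17hr at 37 C, 5% CO2. Caspase-3/7 activity then measured by Caspase-Glo 3/7 luminescence after 30min at room temperature.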

[16] = Caspase-3/7 induction in CHO-K1 cells by small molecules, qHTS cell viability counter screen (AID 1346979); note: nearly all actives have a fitted effect of over 35% in size; note: potency is the fitted concentration of half-maximal effect
How it was run: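 Cytotoxicity counter screen: CellTiter-Fluor added to compound-treated wild-type CHO-K1 cells at 16 h (37C, 5% CO2), fluorescence measured 1 h later; same wells as caspase-3/7 measurement.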

| SMILES | Potency [1] | Potency [2] | Potency [3] | Potency [4] | max activation [5] | outcome [6] | outcome [7] | Potency [8] | Potency [9] | Potency [10] | Potency [11] | Potency [12] | Potency [13] | Potency [14] | Potency [15] | Potency [16] |
| --- | --- | --- | --- | --- | --- | --- | --- | --- | --- | --- | --- | --- | --- | --- | --- | --- |
| O=C1O[C@H](CO)[C@@H](O)[C@H](O)[C@H]1O | inactive | inactive | inactive | inactive | 1.43% (inactive) | inactive | inactive | inactive | inactive | inactive | inactive | inactive | inactive |  |  |  |
| O=C(c1ccc(O)cc1)c1ccc(O)cc1O | inactive | inactive | inactive | 61.8 µM (active) and 48.6 µM (active) |  |  |  | 36 µM (active) and 35.6 µM (active) | 32.1 µM (active) and inactive | inactive | 28.6 µM (active) and 35.6 µM (active) | inactive | 7.18 µM (active) and 22.4 µM (active) | inactive | inactive |  |
| CC1(C)CC(N=C=O)CC(C)(CN=C=O)C1 (stereo not given) | inactive | inactive | inactive | inactive |  |  |  | 25.5 µM (active) and 39.9 µM (active) | 18.1 µM (active) and inactive |  | inactive | inactive |  |  | inactive | inactive |
| COC(=O)c1ccc(C(=O)OC)cc1 | inactive | 7.08 µM (active) and inactive | inactive | 2.2 µM (active) and inactive |  |  |  | inactive | 18.1 µM (active) and inactive | 40.5 µM (active) and inactive | 25.5 µM (active) and 10 µM (active) | inactive |  |  | inactive | 780 nM (active) and inactive |
| CC1Cc2ccccc2N1NC(=O)c1ccc(Cl)c(S(N)(=O)=O)c1 (stereo not given) | inactive | inactive | inactive | 30.6 µM (active) and 9.44 µM (active) | -2.07% (inactive) | inactive | inactive |  | inactive | inactive | inactive | inactive |  |  | inactive | inactive |
| O=S(=O)(O)c1cc(S(=O)(=O)O)c2c(N=Nc3ccccc3)c(O)ccc2c1 | inactive | 39.8 µM (active) and 54.5 µM (active) | 54.7 µM (active) and 54.5 µM (active) | inactive |  |  |  | inactive | 71.3 µM (active) and inactive | inactive | inactive | inactive |  | inactive | inactive |  |
| ClC1=C(Cl)C(Cl)(Cl)C(Cl)=C1Cl | inactive | inactive | inactive | inactive |  |  |  | inactive | inactive |  | inactive | inactive | inactive | inactive | inactive and 68.6 µM (active) |  |
| O=C(Oc1ccccc1)c1ccc(O)cc1 | inactive | inactive | inactive | inactive |  |  |  | inactive | 40.2 µM (active) and 22.4 µM (active) | 11.3 µM (active) and 25.2 µM (active) | 28.5 µM (active) and 35.6 µM (active) | inactive | inactive | inactive |  |  |
| C=CC(=O)OCCCCCCCC(C)C | inactive | inactive | inactive | inactive |  |  |  | inactive | inactive | inactive | inactive | inactive |  | inactive |  |  |
| CCc1ccccc1O | inactive | inactive | inactive |  |  |  |  | 35.4 µM (active) and inactive | 17.7 µM (active) and inactive | 35.4 µM (active) | 31.6 µM (active) | inactive | 31.6 µM (active) and inactive | inactive | inactive |  |
| Cc1ccc(C)c(C)c1 | inactive | inactive | inactive | inactive |  |  |  | inactive | inactive | inactive | inactive and 29.6 µM (active) | inactive |  |  |  |  |
| CN(C)c1cccc(O)c1 | inactive | inactive | inactive | 49.3 µM (active) and 54.5 µM (active) |  |  |  | 40.5 µM (active) | 2.56 µM (active) and 3.56 µM (active) | 16.1 µM (active) and 12.6 µM (active) | 32.2 µM (active) and 31.7 µM (active) | inactive |  |  | inactive | inactive |
| CCCCNC(N)=O | inactive | inactive | inactive | inactive |  |  |  | inactive | inactive | inactive | inactive | inactive | inactive |  | inactive |  |
| CCCCCC/C=C/CCCCCCCC(=O)O | inactive | inactive | inactive | inactive |  |  |  | inactive | inactive | inactive | inactive | inactive | inactive |  | inactive | inactive |
| CC(C)NCC(O)COc1cccc2ccccc12 (stereo not given) | inactive and 43.7 µM (active) | 39.8 µM (active) | inactive |  |  |  |  |  |  |  |  |  |  |  | inactive |  |
